{
  "source": "the supplement of paper PMC6555819",
  "data": [
    {"system": "VDR:RXRa (NR concentration 270 nM, RXRa partner concentration 90 nM)", "assay": "PBM binding z-score (relative to random genomic background probes); higher = stronger binding; sequences stand for … in GC…GCGATTGACAGCGTAGAATGAAGG", "experimental": "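Protein-binding microarray (Agilent 4x180K custom design, double-stranded 60-nt probes: 5' GC cap, 34-nt variable region, 24-nt constant primer region; full probe sequence given). Purified or IVT nuclear receptor:RXRα heterodimers (3:1 NR:RXRα, mostly 270:90 nM) or homodimers were incubated for 1 h in PBS with 2% milk and no ligand, then detected with Alexa488 antibodies. Fluorescence from o1-orientation probes (~5 replicates averaged) was converted to z-scores against 500 random hg19 background probes. Variable regions are seed direct-repeat (DR0–DR5) sites, all their single-nucleotide variants and half-site ablations.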", "values": [
      {"sequence": "ACTATTAGTTGAGACGATGGCAACCGATAGGTTG", "PBM binding z-score": -0.293},
      {"sequence": "CCTCACGGGTCACGAGGTTATAGCACGACGAGCG", "PBM binding z-score": 4.79},
      {"sequence": "TCTAGTTGGTCACAGAGGTCACACACGACGGGTA", "PBM binding z-score": 6.44},
      {"sequence": "CAAACTAGGTCAAGGGTCAAAGTCGAGCCAACCA", "PBM binding z-score": 5.5},
      {"sequence": "ACAGACAGGTGAGTAAAGGTAACTCAGCTGGACG", "PBM binding z-score": -0.139},
      {"sequence": "GCGACTGGGGCATCAGCAGGTTATCATAACTTAA", "PBM binding z-score": -0.0496},
      {"sequence": "ATCTCTAGGTAAGCCTCAGTTCAGTGAAGAACGC", "PBM binding z-score": 0.546},
      {"sequence": "CCTCGGAGGACTGAAGGTCAGAGCTGTCCGCTTT", "PBM binding z-score": 0.567},
      {"sequence": "ATACCAGGGTGATCGTGAGGTCGTTGATACTAAC", "PBM binding z-score": 3.22},
      {"sequence": "TGTCAAAGTTCAAAGCTAACGTAAGTATCCACAC", "PBM binding z-score": 4.16},
      {"sequence": "ATACCAAGGTGATCGTGAGGTCGTTGGTACTAAC", "PBM binding z-score": 3.09},
      {"sequence": "TCTCGGAGGACCCGAAGGTCAGAGCTTTCCAGAG", "PBM binding z-score": 0.636},
      {"sequence": "CAAACTAGGTCACCGGAAGGTCAAAGACCGCATG", "PBM binding z-score": 5.76},
      {"sequence": "TCAGACAGCTGAAGGTAACTCAGGTACGCAGTCG", "PBM binding z-score": 0.484},
      {"sequence": "AGAATGAGTTTATACGTAGATCAGGGAAGAAAGT", "PBM binding z-score": 1.71},
      {"sequence": "ATATGTAGGTTACATCCGGGTCAGTCAGGCTATG", "PBM binding z-score": 2.62},
      {"sequence": "GCTGCTACGTCAACTGATGGTCAGCTAAAGCTCG", "PBM binding z-score": -0.617},
      {"sequence": "CCTTACGGGTCACTCCAGCTTATAGCATCGGAGT", "PBM binding z-score": 2.73},
      {"sequence": "ATCGAAAGGTCGTGAGGCGAGTATACAGAAAGGC", "PBM binding z-score": 3.18},
      {"sequence": "GCTAGCAGGCCGTTTGGGTCACTCAATGACGGGC", "PBM binding z-score": 0.00602},
      {"sequence": "AGATCGAGGGCAATGAGTTGATAGCACGGGTGGC", "PBM binding z-score": 5.15},
      {"sequence": "CTTCCAAGGTCAGAGAGGTCAGTGAATGCCGAGT", "PBM binding z-score": 7.43},
      {"sequence": "TCGAGTAGGTGACCAATGGGGCATTCAGCTTTCT", "PBM binding z-score": -0.154},
      {"sequence": "TCTAACAGGCCAGAGGGTCACTCAAGAGGTACGG", "PBM binding z-score": 1.76},
      {"sequence": "GATACAGGGTCAAGGACAGAGTACGCGTATTGAT", "PBM binding z-score": 4.78},
      {"sequence": "AGAACGAGGGCAATGAGTTGATTGCACGGGTGGC", "PBM binding z-score": 5.07},
      {"sequence": "ACTTACGGGTCAACCAGGTTATAGCACGCGTATA", "PBM binding z-score": 6.72},
      {"sequence": "TCAGACAGGTGAAGGTAACTTAGGTACGCAGTCG", "PBM binding z-score": 1.02},
      {"sequence": "ATCGAAAGGTAGACGAGGTGAGTATACACCGTTT", "PBM binding z-score": 0.452},
      {"sequence": "CCAGACAGGTGAGAAGGTAACTTAGCCTCGATTA", "PBM binding z-score": 0.0956},
      {"sequence": "TCTTTTAGATCAATAGAGGTTAAGAAAGTGCGCT", "PBM binding z-score": 2.22},
      {"sequence": "CCTTACGGGTCACTAGGTTATAGCACGACGAGCG", "PBM binding z-score": 3.38},
      {"sequence": "GTACCAAGGTGAATACGTCGTTGATGAGTAGGCG", "PBM binding z-score": -0.262},
      {"sequence": "AATACAGGGTCATCGTAGCCCAGAGTACGCACAG", "PBM binding z-score": 4.83},
      {"sequence": "TAGCCTAGGTCATTCAGGGGCCAGTAAAGAAAGC", "PBM binding z-score": 3.21},
      {"sequence": "CGTCAAAGTTCAACTCAGGTAACGTAAAGCACGC", "PBM binding z-score": 4.45},
      {"sequence": "CCTATTAGTTGACCATAAGGGCAACCGAAGCTCG", "PBM binding z-score": 1.22},
      {"sequence": "AGAAGGAGGTTAAGATCAGGGAAACAGAATACAT", "PBM binding z-score": 0.978},
      {"sequence": "TCGAGTAGGTAAGTCGGGGCATTCAGCCAACATA", "PBM binding z-score": 0.394},
      {"sequence": "AGTCTAAGTTCATCTAGGTAACGTAAGATATGCT", "PBM binding z-score": 4.65}
    ]}
  ]
}
